Test results from PubChem BioAssay AID589 (National Center for Advancing Translational Sciences (NCATS), 2007).
Among all 59,000 compounds or so, about 6,200 (11%) were called active. Not shown: some 9% with an inconclusive outcome. No stated cut-off is given here; in the data, active means max dye-equivalent concentration above about 10 nM; inconclusive means mostly about 1.1 nM to 9.6 nM; inactive means weaker than that. What follows is part of a selection rich in actives, with near analogues and random picks from the rest.

Assay: qHTS Assay for Spectroscopic Profiling in 4-MU Spectral Region
Details: compound autofluorescence, 340/450 nm, 4-MU equivalents; active compounds read high
Summary of the method: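 Compounds in 100 mM Tris, pH 8.0, incubated 15 min at room temperature, then fluorescence read at 340 nm excitation/450 nm emission. Signal converted to 4-MU dye-equivalent concentration using an on-plate six-point 4-MU standard curve.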

SMILES | max dye-equivalent concentration
O=C(CN(Cc1ccccc1)C(=O)c1ccc2c(c1)OCCO2)NCc1ccc2c(c1)OCO2 | inactive
COc1ccc(/C(O)=C2/C(=O)C(=O)N(CCCN(C)C)C2c2ccccc2)cc1OC (centres undefined) | inactive
CCC(c1nnnn1C1CCCC1)N(Cc1cccs1)Cc1cc2cccc(C)c2[nH]c1=O (centres undefined) | inactive
O=C1NC(c2ccncc2)Nc2sc3c(c21)CCCC3 (centres undefined) | 59 nM (active)
CCNc1ncc2ncc(=O)n(Cc3cccc(OC)c3)c2n1 | 14 nM (active)
Cc1cc(O)ccc1-c1cnc2ccccc2n1 | inactive
Cc1nc(CNS(=O)(=O)c2cccnc2)cs1 | inactive
CSc1cccc(NC(=O)CSc2ccccc2)c1 | inactive
COC(=O)Cc1csc(Nc2c(C)n(C)n(-c3ccccc3)c2=O)n1 | inactive
COCCNc1cc(-c2c(C)noc2C)ncn1 | 11 nM (active)
Cc1ccc(CNC(=O)C2CC(=O)N(C3CCCCCCC3)C2)cc1 (centres undefined) | inactive
CCCC(CCC(=O)OC)(C(=O)OCC)c1csc(N)n1 (centres undefined) | inactive
Cn1c(=O)c2c(nc(N3CCCCCC3)n2CC(O)COc2ccc(Cl)cc2)n(C)c1=O (centres undefined) | 38 nM (active)
O=C(CSc1nnc(-c2cnccn2)n1Cc1ccco1)c1ccc(Cl)c(Cl)c1 | inactive
Cc1nc(C)c(C(=O)Nc2ccc(C)c(F)c2)o1 | inactive
CCOC(=O)c1ccc(NC(=O)CSc2ncccn2)cc1 | inactive
Cc1cccc(N(CC(O)CN(C)C)S(=O)(=O)c2ccccc2)c1 (centres undefined) | inactive
CC(=O)c1cc(-c2ccccc2)[nH]c1N1CCCC1 | inactive
Cn1c(/C(C#N)=C2/CCCCCN2)nc2ccccc21 | 22 nM (active)
O=C(COC(=O)C12CC3CC(CC(C3)C1)C2)NCc1ccco1 | 23 nM (active)
Cc1nc2cnc(N3CCNCC3)nc2n(Cc2ccc(F)cc2)c1=O | 98 nM (active)
CC[C@]1(O)C[C@@H]2CN(CCc3c([nH]c4ccccc34)[C@@](C(=O)OC)(c3cc4c(cc3OC)N(C)[C@H]3[C@@](O)(C(=O)OC)[C@H](OC(C)=O)[C@]5(CC)C=CCN6CC[C@]43[C@@H]65)C2)C1 | 47 nM (active)

SMILES | max dye-equivalent concentration
O=C(Nc1cccc2c1CCCC2)C1CCN(C(=O)NC2CCCCC2)CC1 | inactive
CC(C)(O/N=C(\C(=O)N[C@@H]1C(=O)N2C(C(=O)[O-])=C(C[n+]3ccccc3)CS[C@@H]12)c1csc(N)n1)C(=O)O | inactive
Clc1cccc(-c2nc3nc4ccccc4nc3n2Cc2ccco2)c1 | 110 nM (active)
CN(C(=O)c1ccno1)c1nnc(-c2cccnc2)s1 | inactive
CCCSC1=C(C#N)C(c2ccccc2C)C(C(=O)OC)C(=O)N1 (centres undefined) | inactive
O=c1c2[nH]c3ccc(Cl)cc3c2ncn1Cc1ccccn1 | inactive
CCOc1ccccc1Nc1nnc(SCC(=O)Nc2cc(C)on2)s1 | inactive
Cc1cc(NC(=O)CCC(=O)N(c2cccc(F)c2)C(C(=O)NC2CCCC2)c2ccncc2)no1 (centres undefined) | inactive
Cn1c(=O)c2c(nc(N3CCCCCC3)n2CC(=O)c2ccc(Br)cc2)n(C)c1=O | inactive
COc1ccc(CCNS(=O)(=O)c2ccc(F)cc2)cc1OC | inactive
Cc1ccc(CC2CC(=O)N(c3ccc4c(c3)OCCO4)C2=O)cc1 (centres undefined) | inactive
CCCC(=O)Nc1cc(OCC)c(NC(=O)NC2CCCCC2)cc1OCC | inactive
C[C@H](CCC(=O)NCC(=O)O)[C@H]1CC[C@H]2[C@H]3[C@@H](C[C@@H](O)[C@]12C)[C@]1(C)CC[C@H](O)C[C@@H]1C[C@@H]3O | inactive
Cc1ccc(Cc2cncc(O)c2)cc1S(=O)(=O)O | inactive
CCOC(=O)C1CCN(C(=O)C2CCN(S(=O)(=O)CC)CC2)CC1 | inactive
COCCOC(=O)C1=C(C)NC(=O)CC1c1cc2c(cc1Br)OCO2 (centres undefined) | inactive
CC(=O)N1CCC2(CCCN(c3ncccn3)C2)CC1 | inactive
COC(=O)[C@@H]1[C@H]2C[C@H]3c4[nH]c5cc(OC)ccc5c4CCN3C[C@@H]2C[C@@H](OC(=O)c2cc(OC)c(OC)c(OC)c2)[C@@H]1OC | inactive
COc1cc(-c2noc(C3CCCN(S(=O)(=O)c4cccc(Cl)c4)C3)n2)cc(OC)c1OC (centres undefined) | inactive
CCC(c1nnnn1Cc1ccccc1)N(Cc1cc2cc(OC)ccc2[nH]c1=O)CC1CCCO1 (centres undefined) | 32 nM (active)
CNC(=O)c1cc2c(ccc3ccccc32)oc1=N | 9900 nM (active)
C[C@H]1O[C@@H](CC(=O)O)Cc2c1c(O)c1c(O)cc(-c3cc(=O)c4c(=O)c5c(c(=O)c=4c3=O)C[C@H](CC(=O)O)O[C@@H]5C)c(O)c1c2O | inactive

SMILES | max dye-equivalent concentration
O=C1CCC(C(=O)Nc2ccc(OC(F)F)cc2)N1 (centres undefined) | 18 nM (active)
CCC(Oc1ccccc1)C(=O)NCc1cccnc1 (centres undefined) | inactive
COc1ccc(CCN(C)CCN2C(=O)c3ccccc3C2=O)cc1OC | inactive
Cn1cccc1C(=O)N1CCC2(CC1)CN(c1cccc(-c3ccccc3)c1)C2 | inactive
COc1ccc(N2C(=O)c3cccc4cccc(c34)C2=O)nn1 | 160 nM (active)
CCOC(=O)C1CCN(C(=O)CC2C(=O)N(Cc3ccccc3)C(C)c3nc4ccccc4n32)CC1 (centres undefined) | inactive
O=c1[nH]c(CSc2ncc(-c3ccc(F)cc3)n2Cc2ccco2)nc2ccccc12 | inactive
O=C(CSC1=Nc2ccccc2C2=NC(c3ccccc3)C(=O)N12)NCC1CCCO1 (centres undefined) | 750 nM (active)
COC(=O)c1ccc(C2NC(=O)NC(C)=C2C(=O)N(C)C)cc1 (centres undefined) | inactive
Cc1cc(C)c2[nH]c(=O)c(C(c3nnnn3Cc3ccc4c(c3)OCO4)N3CCCC3)cc2c1 (centres undefined) | inactive
CCn1c(SCC(=O)Nc2cc(C)ccc2C)nnc1-c1cnccn1 | inactive
O=C(CC1Nc2ccccc2NC1=O)Nc1ccccc1 (centres undefined) | 89 nM (active)
O=C(CN1C(=O)NC2(CCCCC2)C1=O)NCCC1=CCCCC1 | inactive
N#CC(C(N)=O)=C1CCC2(CC1)OCCCCO2 | inactive
COC(=O)C1=C(C)OC(N)=C(C#N)C1c1cc(OC)ccc1OC (centres undefined) | inactive
COc1cccc(OC)c1OCCN1CCN(C(=O)c2ccco2)CC1 | inactive
CCOC(=O)N1CCN(C(=O)c2cc3c(ccc4ccccc43)oc2=O)CC1 | 1500 nM (active)
COc1ccc(Br)c2c1C[C@H](C(=O)O)CC2 | inactive
CC(C)(C)c1cc(C(=O)NCc2cccnc2)ccn1 | inactive
O=S(=O)(c1ccc(Sc2nnc3ccccn23)nc1)N1CCOCC1 | inactive
c1csc(CN2CCN(Cc3cccs3)C2c2cccs2)c1 | inactive
CCn1c(SCC(=O)NCc2ccco2)nnc1-c1ccc(N)cc1 | inactive

SMILES | max dye-equivalent concentration
COc1ccc(C(=O)n2nc(-c3ccc(C)cc3)nc2N)cc1OC | 35 nM (active)
CC1(N2CCOCC2)CC2(O)C(=[N+]1[O-])CCc1nonc12 (centres undefined) | inactive
O=C(CCS(=O)(=O)Cc1ccccc1F)NCCCN1CCCCC1 | inactive
CCN(CC)C(=O)CSc1nnc(-c2cnccn2)n1-c1ccc(C)cc1 | inactive
COc1ccc(C(=O)NCc2cn3ccccc3n2)cc1 | inactive
NC1(C(=O)OCc2ccccc2)CCCC1 | inactive
CC(C(=O)Nc1ccccc1-c1ccccc1)N1CCOCC1 (centres undefined) | inactive
Fc1ccc2nc(N3CCCCC3)sc2c1 | inactive
Cc1ccc(F)cc1NC(=O)c1cccc(N(C)C)c1 | inactive
CCN(CC)S(=O)(=O)c1cc(C(=O)Nc2ccccn2)ccc1C | inactive
COC(=O)c1[nH]c2ccccc2c1NC(=O)CN1CCCc2ccccc21 | inactive
CC(=O)c1c(N2CCOCC2)nc(=S)n(-c2cc(C)ccc2C)c1C | inactive
CCc1ccc(CCC(=O)Nc2ccc(S(N)(=O)=O)cc2)o1 | inactive
CS(=O)(=O)N(CC(=O)NCc1ccco1)c1ccc2c(c1)OCO2 | 27 nM (active)
Cc1cc(C)nc(N2C(=O)CC(Cc3ccccc3)C2=O)n1 (centres undefined) | inactive
COc1ccc(N(CC(=O)NC(C)(C)C)C(=O)c2ccco2)cc1 | inactive
COc1ccc(OC)c(C(=O)CSc2nnc(-c3cccs3)o2)c1 | 150 nM (active)
Cc1ccc(C(CC(=O)O)Nc2nc(N3CCCCC3)nc(N3CCCCC3)n2)cc1 (centres undefined) | inactive
O=C(Oc1ccc2c(c1)CCC2)N1CCOCC1 | inactive
Cc1ccc(-c2noc(-c3ccccc3C(=O)NCC3CCCO3)n2)cc1 (centres undefined) | inactive
O=C(Cn1c(=O)sc2ccccc21)Nc1ccc2c(c1)OCCO2 | inactive
O=C(CN(CC1CCCO1)C(=O)CNS(=O)(=O)c1ccccc1)NCc1ccccc1 (centres undefined) | inactive

SMILES | max dye-equivalent concentration
CCOC(=O)N1CCN(S(=O)(=O)c2cc3c(cc2C)NC(=O)CO3)CC1 | inactive
CCc1c(C)nc(N)n2c(SCC(=O)N3CCN(c4ccccc4)CC3)nnc12 | inactive
Cc1cc(C)c(C(=O)CN2C(=O)CCC2=O)cc1C | inactive
CS(=O)(=O)N1CCC[C@@]2(CCN(c3ccncc3)C2)C1 | inactive
COc1ccc(CN2CC(C(=O)NCCN3CCN(c4ccccc4F)CC3)CC2=O)cc1 (centres undefined) | inactive
COc1cccc(N(CC(=O)NC2CCCC2)C(=O)Cn2nnc(-c3ccc(C)cc3)n2)c1 | inactive
Cc1nc2nc(SCC(=O)NCc3ccco3)nn2c(C)c1Cc1ccccc1 | inactive
CCOC(=O)c1cc2n(c1C)-c1ccccc1C2=O | inactive
O=C1N=C(N2CCOCC2)CS1 | inactive
Cc1nn(Cc2ccccc2)c(Cl)c1C(=O)OC1CCOC1=O (centres undefined) | inactive
CCS(=O)(=O)n1nc(-c2ccc(OC)cc2)nc1SC | inactive
CCOc1ccc(NC(=O)N(CCC(C)C)C(C)c2ccco2)cc1 (centres undefined) | inactive
CCOC(=O)c1c(-n2cnnn2)sc(C)c1C | inactive
O=C(Nc1nncs1)c1ccccc1NS(=O)(=O)c1cccs1 | 530 nM (active)
CCN(CC)C(=O)c1sc(NC(=O)c2ccco2)c(C#N)c1C | inactive
Cc1cc2c(cc1C)NC1=C(N2)O[C@H](c2c[nH]c3ccc(COc4ccccc4)cc23)C1=O | inactive
COC(=O)c1sc(NC(=O)c2ccc(OC)cc2OC)nc1C | inactive
CCn1cc(C(=O)N2CCN(C3CCCCC3)CC2)c2cc(OC)c(OC)cc2c1=O | inactive
Cc1ccc(S(=O)(=O)NCc2nc3ccccc3c(=O)n2N)cc1 | inactive
O=C(C1CCC(C(=O)N2CCCC2)CC1)N1CCCC1 (centres undefined) | inactive
Cc1cccc(NC(=O)CSc2nnc(CCCCCNC(=O)OC(C)(C)C)o2)c1C | inactive
